# From PubChem
# A selection: hits, their analogues and other compounds. The true share with any hit is near 6.3%.
# Spn MK inh – S. pneumoniae MK inhibitors, primary screen, biochemical, PK/LDH-coupled NADH absorbance. mevalonate kinase [Streptococcus pneumoniae D39]. purified MK, PK/LDH-coupled NADH absorbance 340 nm. inhibition, % at 10 µM. actives 0.48% (n = 65,000). AID 555, 2006;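 active = ranked among the strongest by inhibition in the single 10 µM screen, a fixed top-ranked set picked for dose follow-up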
# Spn DPM-DC inh – S. pneumoniae DPM-DC inhibitors, primary screen, biochemical, PK/LDH-coupled NADH fluorescence. diphosphomevalonate decarboxylase (Streptococcus pneumoniae D39). purified DPM-DC. calls only at 10 µM. actives 0.49% (n = 65,000). AID 556, 2006;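 active = the 320 compounds with the highest percent inhibition in the single-dose primary screen, excluding strongly autofluorescent ones, cut at about 32% in these data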;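 also: kinetic rate of NADH fluorescence loss reporting ADP formed by the decarboxylase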
# Autofluor 339 – intrinsic fluorescence of library compounds, ex339/em460 – biochemical, MLSMR library, data from DPM-DC assay, artefact control, profiling panel | compound autofluorescence, ex339/em460 nm, NADH buffer; hits give high values; 1 = no-compound wells, NADH background | fluorescence fold increase at 10 µM | actives 5.5% (n = 65,000);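 active = at 10 µM, mean starting fluorescence two-fold or more over control wells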;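 also: signal is the first read of a kinetic run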
# NADH coupling – inhibitors of PK/LDH coupling enzymes, profiling panel, artefact control, biochemical, MLSMR library | coupled PK/LDH NADH assays, four targets | IC50, µM (titrated, usually from 10 µM), without a hit: at the top dose inhibition | actives 0.02% (n = 65,000) | AID 774, 2007;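 active = single-dose screening hits from any of four coupled enzyme assays that gave an IC50 when retested across doses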;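 also: the DPM-DC format reads NADH fluorescence rather than 340 nm absorbance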
# A340 absorber – compound light absorbance at 340 nm, profiling panel, artefact control, biochemical, MLSMR library, data from PS, PMK, MK assays | compound absorbance at 340 nm, fold over control | fold change at 10 µM | 65,000 tested, under 10 active;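 active = at 10 µM dose, initial 340 nm absorbance at least 2 fold that of control wells; inactive = change under 2 fold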;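 also: initial absorbance extrapolated from kinetic A340 decline of NADH oxidation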
# PMK inhibit – S. pneumoniae PMK inhibitors, primary screen, biochemical, mevalonate pathway, pilot trial included; purified PMK, PK/LDH-coupled NADH absorbance 340 nm; inhibition, % at 10 µM; actives 0.49% (n = 65,000); AID 539, 2006;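 active = top-ranked compounds by inhibition in the single 10 µM screen, taking a fixed number of the strongest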;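 also: 0% = full reaction with DMSO carrier and 100% = background rate without enzyme reaction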
# The depositor's hits bear a star; i = inactive; x = no result shown; + = active, no number.
SMILES,Spn MK inh,Spn DPM-DC inh,Autofluor 339,NADH coupling,A340 absorber,PMK inhibit
O=c1c2ccccc2sn1-c1cc(S(=O)(=O)N2CCOCC2)ccc1N1CCOCC1,95.0*,+,1.18,62.0%,1.04,17.0
CC(C)(C)c1ccccc1NC(=O)c1ccco1,7.0,i,1.04,6.0%,1,12.0
CSc1nnc(NC(=O)C2CCCCC2)s1,3.0,i,1.08,8.0%,1.02,x
COc1cccc(Cn2c(N)c(C#N)c3nc4ccccc4nc32)c1OC,4.0,x,3.43*,6.0%,1.01,8.0
NC(=O)c1nsc(C(=O)N(CC(=O)NCc2ccc3c(c2)OCO3)C2CCCCC2)c1N,6.0,i,2.86*,6.0%,1.08,7.0
COc1ccc(-c2cc(C(F)F)n3ncc(C(=O)NCC4CCCO4)c3n2)cc1 (configuration not stated),6.0,x,2.99*,4.0%,1.01,5.0
O=C(Nc1ccc(N2CCN(C(=O)c3ccccc3)CC2)cc1)c1cc2ccccc2o1,0.0,i,2.4*,2.0%,1.15,6.0
O=C1c2ccccc2C(O)(Cc2ccccc2)N1c1ccc2c(c1)OCO2 (configuration not stated),0.0,i,1.11,7.0%,1.02,16.0
Cc1cccn2c(=O)c3cc(C#N)c(=N)n(CCN4CCOCC4)c3nc12,11.0,x,1.91,6.0%,1.04,0.0
N#CC(C(=O)NC1CCCCC1)c1nc2ccccc2nc1N1CCCCC1 (configuration not stated),31.0,+,1.82,55.0%,1.05,41.0*
Cc1cc(C)n(-c2nc3ccccc3n3cnnc23)n1,11.0,i,1.07,8.0%,1.1,12.0
COc1ccccc1-c1cc(C(F)(F)F)nc(S(=O)(=O)CCCC(=O)Nc2cc(C)on2)n1,0.0,x,3.71*,3.0%,1.01,5.0
O=C(Nc1ccc(Nc2ccccc2)cc1)c1ccco1,13.0,i,1.08,10.0%,1.18,0.0
COC(=O)c1ccc2c(=O)n(CCN3CCOCC3)c(SCC(=O)NC3CCCCC3)nc2c1,0.0,i,1.1,4.0%,1.08,12.0
CCOC(=O)c1cc(CC)sc1N,5.0,i,1.01,7.0%,1,16.0
Cc1ccc(S(=O)(=O)N2CCOCC2)cc1C(=O)NCc1ccco1,3.0,i,1,6.0%,0.99,12.0
CN(C)C=Nc1ncc2c([nH]c3ccccc32)c1C#N,2.0,i,2.08*,9.0%,1.16,11.0
O=C(O)CCc1ccc(-c2ccccc2)n1CC1CCCO1 (configuration not stated),11.0,x,4*,10.0%,1.03,8.0
CC(NC(=O)Cc1ccc(F)cc1)C(c1cccs1)N1CCN(C)CC1 (configuration not stated),0.0,i,1.03,6.0%,1.03,19.0
COc1ccc(Cn2c(N)c(C#N)c3nc4ccccc4nc32)cc1OC,0.0,x,1.89,2.0%,1,9.0
O=C(Oc1ccccc1C(=O)Oc1ccccc1)c1ccco1,2.0,i,1.06,1.0%,1.07,0.0
N#Cc1c(N)n(CCNC(=O)c2cccs2)c2nc3ccccc3nc12,10.0,x,3.03*,4.0%,0.99,7.0
O=C(Nc1ccc2nc(-c3cccs3)c(-c3cccs3)nc2c1)N1CCOCC1,5.0,+,2.55*,19.0%,1.05,9.0
N#Cc1cccc(NC(=O)N2CCC(c3nc4c(nnn4Cc4cccc(Cl)c4)c(=O)[nH]3)CC2)c1,8.0,i,1.18,8.0%,1.03,9.0
CCC(CC)C(=O)Nc1nnc(-c2cccs2)s1,0.0,i,2.62*,13.0%,1.03,17.0
SMILES,Spn MK inh,Spn DPM-DC inh,Autofluor 339,NADH coupling,A340 absorber,PMK inhibit
Nc1nc(N2CCOCC2)nc2ccccc12,12.0,x,3.95*,7.0%,1.01,2.0
CCCC(=O)Nc1ccc(-c2nc3cc(C)ccc3o2)cc1,2.0,x,2.34*,1.0%,1.11,0.0
CC(C)CN1CN(S(=O)(=O)c2cccs2)c2nc3ccccc3nc21,9.0,i,1.35,5.0%,1.08,7.0
COc1ccc(F)cc1S(=O)(=O)Nc1ccc(C)cc1,14.0,i,1.07,5.0%,1.01,0.0
O=c1c(-c2ccc(F)cc2)coc2cc(O)ccc12,9.0,x,2.18*,5.0%,1.13,0.0
CCN1CCN(C(c2ccccc2OC)c2nnnn2C2CCCCC2)CC1 (configuration not stated),14.0,i,1.08,11.0%,0.99,18.0
CCc1cc(=O)oc2cc3oc(C)c(C)c3cc12,6.0,i,1.68,9.0%,0.98,15.0
Cc1ccccc1CN1CCN(S(=O)(=O)c2ccc(F)cc2)CC1,30.0,+,1.15,28.0%,1.09,1.0
Cc1ccc(CN2C(=O)CCC2C(=O)NCCN(CC(C)C)CC(C)C)cc1 (configuration not stated),2.0,i,1.05,6.0%,0.98,16.0
COc1ccc(OC)c(NC(=O)c2nnn(Cc3ccccc3C)c2N)c1,0.0,i,1.08,1.0%,1.04,2.0
CCS(=O)(=O)c1ccc(O)c(NC(=O)Nc2ccccc2)c1,42.0*,i,1.04,20.0%,1.04,18.0
Cc1cccn2c(=O)c3cc(C(N)=S)c(=N)n(CCCOC(C)C)c3nc12,0.0,i,2.05*,2.0%,1.04,2.0
COc1ccccc1-c1cc(C(F)(F)F)nc(S(=O)(=O)CCCC(=O)N2CCCCC2C)n1 (configuration not stated),5.0,x,3.36*,9.0%,1.03,12.0
COc1ccc(Br)cc1CNC(=O)C1CCN(S(=O)(=O)N2CCCC2)CC1,5.0,i,1.07,12.0%,1.01,30.0*
CCOC(=O)c1cc(-c2ccc3c(c2)OCO3)nc2onc(C)c12,0.0,x,3.28*,4.0%,1.01,7.0
CCCn1nnnc1SCC(=O)NCc1ccc2c(c1)OCO2,0.0,i,1.03,8.0%,0.96,24.0
COc1ccc(-c2nc3nc(C)cc(C)n3n2)cc1,5.0,x,3.74*,5.0%,1.04,5.0
Cc1ccc(CS(=O)(=O)CCC(=O)NCCN2CCCC2)cc1,6.0,i,1.09,7.0%,1.01,16.0
Cc1ccn2cc(CNS(=O)(=O)c3ccc(Cl)s3)nc2c1,1.0,i,1.02,0.0%,1.05,0.0
Cc1ccc(-c2cc(C(F)(F)F)n3ncc(C(=O)N4CCN(C)CC4)c3n2)cc1,0.0,i,1.67,6.0%,1.08,0.0
CC(=O)N1CCC2(CC1)CC(=O)c1cc(OCC(=O)NCc3ccc(C)cc3)ccc1O2,0.0,x,3.48*,3.0%,1.02,12.0
